# Results as given in the supplement of paper PMC10037445.
# Whole data set: some 2,900 compounds, median “NF-kB SEAP reporter activity, fold change vs agonist alone” near 0.99, cut for the highest 2% near 2.6. Only a selection was taken, and the highest values are over-represented in it overall.
# Key:
# [1] = system: RAW-Dual; assay: NF-kB SEAP reporter activity, fold change vs agonist alone; cytotoxicity flag (confluency mask): not cytotoxic; higher = enhanced NF-kB activity
# In short: (§1)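 Reporter activity is given as fold change relative to agonist-alone wells. To measure it, 50 nL of library stock was pin-tooled onto RAW-Dual macrophages (50,000 cells/well, DMEM, 384-well plates), a PRR agonist followed 1 h later, and cells stayed at 37 °C, 5% CO2. Twenty hours on, supernatant was assayed for IRF (QuantiLuc luminescence) and NF-κB (QuantiBlue, 620 nm absorbance), and wells under 70% of agonist-control IncuCyte confluency in both mask sets were marked cytotoxic.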
# [2] = system: RAW-Dual; assay: NF-kB SEAP reporter activity, fold change vs agonist alone; higher = enhanced NF-kB activity; details: library stock concentration (final ~1000-fold dilution): 10 mM
# In short: as §1
# [3] = system: RAW-Dual; assay: NF-kB SEAP reporter activity, fold change vs agonist alone; cytotoxicity flag (confluency mask): cytotoxic (confluency <70% of control); higher = enhanced NF-kB activity
# In short: as §1
# [4] = agonist: ODN 1826 (TLR9) 0.5 ug/mL
# [5] = agonist: Pam2CSK4 (TLR2/6) 0.1 ug/mL
# [6] = agonist: Pam3CSK4 (TLR2/1) 0.1 ug/mL
# [7] = cytotoxicity flag (confluency mask): cytotoxic (confluency <70% of control), agonist: Imiquimod (TLR7) […]
# [8] = cytotoxicity flag (confluency mask): cytotoxic (confluency <70% of control), agonist: MPLA (TLR4) […]
# [9] = cytotoxicity flag (confluency mask): not cytotoxic, agonist: Imiquimod (TLR7) […]
# [10] = cytotoxicity flag (confluency mask): not cytotoxic, agonist: MPLA (TLR4) […]
smiles,measurement,setting,value
CN(C)CCCNC(=O)c1ccc(-c2cc(O)c3ncccc3c2)cc1 (library stock concentration (final ~1000-fold dilution): 10 mM),NF-kB SEAP reporter activity,[1]; agonist: LPS (TLR4) 0.1 ug/mL,0.881
same,NF-kB SEAP reporter activity,[1]; [4],1.38
same,NF-kB SEAP reporter activity,[1]; [5],1.13
same,NF-kB SEAP reporter activity,[1]; [6],1.34
O=C(CCCCCCC(=O)N/N=C/c1ccc(N(c2ccccc2)c2ccccc2)cc1)NO,NF-kB SEAP reporter activity,[2]; [7],1.77
same,NF-kB SEAP reporter activity,[2]; [8],2.3
O=C(CCCCCCNC(=O)c1cnc(N(c2ccccc2)c2ccccc2)nc1)NO,NF-kB SEAP reporter activity,[2]; [7],1.12
same,NF-kB SEAP reporter activity,[2]; [8],2.14
CCOC(=O)NCCCC(=O)NCCc1ccccc1 (library stock concentration (final ~1000-fold dilution): 10 mM),NF-kB SEAP reporter activity,[1]; agonist: LPS (TLR4) 0.1 ug/mL,1.31
same,NF-kB SEAP reporter activity,[1]; [4],0.995
same,NF-kB SEAP reporter activity,[1]; [5],1.17
same,NF-kB SEAP reporter activity,[1]; [6],1.06
CCOC(=O)NCCCC(=O)NCCc1ccccc1,NF-kB SEAP reporter activity,[2]; [9],0.961
same,NF-kB SEAP reporter activity,[2]; [10],0.985
O=C(CCCCCCNC(=O)c1cnc(N(c2ccccc2)c2ccccc2)nc1)NO (library stock concentration (final ~1000-fold dilution): 10 mM),NF-kB SEAP reporter activity,[3]; agonist: LPS (TLR4) 0.1 ug/mL,4.12
same,NF-kB SEAP reporter activity,[3]; [4],1.3
same,NF-kB SEAP reporter activity,[3]; [5],0.825
same,NF-kB SEAP reporter activity,[3]; [6],1.08
O=C(N/N=C/c1ccc(O)c(O)c1)c1cc2ccccc2cc1O,NF-kB SEAP reporter activity,[2]; [9],0.605
same,NF-kB SEAP reporter activity,[2]; [10],0.843
O=C(NO)c1cccc(C(=O)NCCc2ccccc2)c1,NF-kB SEAP reporter activity,[2]; [9],1.05
same,NF-kB SEAP reporter activity,[2]; [10],1.05
O=C(NO)c1cccc(C(=O)NCCc2ccccc2)c1 (library stock concentration (final ~1000-fold dilution): 10 mM),NF-kB SEAP reporter activity,[1]; agonist: LPS (TLR4) 0.1 ug/mL,0.989
same,NF-kB SEAP reporter activity,[1]; [4],1.12
same,NF-kB SEAP reporter activity,[1]; [5],0.864
same,NF-kB SEAP reporter activity,[1]; [6],0.709
O=C(CCCCCCNC(=O)c1cnc(N(c2ccccc2)c2ccccc2Cl)nc1)NO (library stock concentration (final ~1000-fold dilution): 10 mM),NF-kB SEAP reporter activity,[3]; agonist: LPS (TLR4) 0.1 ug/mL,4.23
same,NF-kB SEAP reporter activity,[3]; [4],2.1
same,NF-kB SEAP reporter activity,[3]; [5],0.586
same,NF-kB SEAP reporter activity,[3]; [6],1.47
CN(C)CCCNC(=O)c1ccc(-c2cc(O)c3ncccc3c2)cc1,NF-kB SEAP reporter activity,[2]; [9],1.08
same,NF-kB SEAP reporter activity,[2]; [10],1
CCN(CC)CCNC(=O)c1ccc(N)cc1.Cl,NF-kB SEAP reporter activity,[2]; [9],0.94
same,NF-kB SEAP reporter activity,[2]; [10],1.05
O=C(CCCCCCC(=O)N/N=C/c1ccc(N(c2ccccc2)c2ccccc2)cc1)NO (library stock concentration (final ~1000-fold dilution): 10 mM),NF-kB SEAP reporter activity,[3]; agonist: LPS (TLR4) 0.1 ug/mL,5.47
same,NF-kB SEAP reporter activity,[3]; [4],2.71
same,NF-kB SEAP reporter activity,[3]; [5],1.09
same,NF-kB SEAP reporter activity,[3]; [6],1.61
CC(NCc1ccc(OCc2cccc(F)c2)cc1)C(N)=O.CS(=O)(=O)O (stereo not drawn),NF-kB SEAP reporter activity,[2]; [9],1.73
same,NF-kB SEAP reporter activity,[2]; [10],1.07
CC(NCc1ccc(OCc2cccc(F)c2)cc1)C(N)=O.CS(=O)(=O)O (stereo not drawn) (library stock concentration (final ~1000-fold dilution): 10 mM),NF-kB SEAP reporter activity,[1]; agonist: LPS (TLR4) 0.1 ug/mL,1.08
same,NF-kB SEAP reporter activity,[1]; [4],1.17
same,NF-kB SEAP reporter activity,[1]; [5],0.813
same,NF-kB SEAP reporter activity,[1]; [6],1.1
CCc1cnn2c(NCc3ccc[n+]([O-])c3)cc(N3CCCCC3CCO)nc12 (stereo not drawn) (library stock concentration (final ~1000-fold dilution): 10 mM),NF-kB SEAP reporter activity,[3]; agonist: LPS (TLR4) 0.1 ug/mL,0.193
same,NF-kB SEAP reporter activity,[3]; [4],0.198
same,NF-kB SEAP reporter activity,[3]; [5],0.0843
same,NF-kB SEAP reporter activity,[3]; [6],0.182
CCc1cnn2c(NCc3ccc[n+]([O-])c3)cc(N3CCCCC3CCO)nc12 (stereo not drawn),NF-kB SEAP reporter activity,[2]; [7],0.308
same,NF-kB SEAP reporter activity,[2]; [8],0.225
Cc1cn(-c2cc(NC(=O)c3ccc(C)c(Nc4nccc(-c5cccnc5)n4)c3)cc(C(F)(F)F)c2)cn1.Cl,NF-kB SEAP reporter activity,[2]; [10],2.49
Cc1cn(-c2cc(NC(=O)c3ccc(C)c(Nc4nccc(-c5cccnc5)n4)c3)cc(C(F)(F)F)c2)cn1.Cl (library stock concentration (final ~1000-fold dilution): 10 mM),NF-kB SEAP reporter activity,[1]; agonist: LPS (TLR4) 0.1 ug/mL,2.23
same,NF-kB SEAP reporter activity,[1]; [4],1.41
same,NF-kB SEAP reporter activity,[1]; [5],0.403
same,NF-kB SEAP reporter activity,[1]; [6],0.466
Nc1nc(NC2CC2)c2ncn(C3C=CC(CO)C3)c2n1 (stereo not drawn),NF-kB SEAP reporter activity,[2]; [10],1.16
Nc1nc(NC2CC2)c2ncn(C3C=CC(CO)C3)c2n1 (stereo not drawn) (library stock concentration (final ~1000-fold dilution): 10 mM),NF-kB SEAP reporter activity,[1]; agonist: LPS (TLR4) 0.1 ug/mL,1.05
same,NF-kB SEAP reporter activity,[1]; [4],1.07
same,NF-kB SEAP reporter activity,[1]; [5],1.35
same,NF-kB SEAP reporter activity,[1]; [6],1.07
CCN(CC)C(=O)C1(c2ccccc2)CC1CN.Cl (stereo not drawn),NF-kB SEAP reporter activity,[2]; [9],1.02
same,NF-kB SEAP reporter activity,[2]; [10],1.1
CCN(CC)C(=O)C1(c2ccccc2)CC1CN.Cl (stereo not drawn) (library stock concentration (final ~1000-fold dilution): 10 mM),NF-kB SEAP reporter activity,[1]; agonist: LPS (TLR4) 0.1 ug/mL,0.999
same,NF-kB SEAP reporter activity,[1]; [4],0.858
same,NF-kB SEAP reporter activity,[1]; [5],0.856
same,NF-kB SEAP reporter activity,[1]; [6],1.18
CC(=O)O.NCc1ccc(S(N)(=O)=O)cc1 (library stock concentration (final ~1000-fold dilution): 10 mM),NF-kB SEAP reporter activity,[1]; agonist: LPS (TLR4) 0.1 ug/mL,1.04
same,NF-kB SEAP reporter activity,[1]; [4],1.01
same,NF-kB SEAP reporter activity,[1]; [5],0.927
same,NF-kB SEAP reporter activity,[1]; [6],1.23
CC(=O)O.NCc1ccc(S(N)(=O)=O)cc1,NF-kB SEAP reporter activity,[2]; [9],1.17
same,NF-kB SEAP reporter activity,[2]; [10],1.03
CC1(C)CC(=O)c2c(C(F)(F)F)nn(-c3ccc(C(N)=O)c(NC4CCC(OC(=O)CN)CC4)c3)c2C1 (stereo not drawn),NF-kB SEAP reporter activity,[2]; [9],0.916
same,NF-kB SEAP reporter activity,[2]; [10],0.907
CC1(C)CC(=O)c2c(C(F)(F)F)nn(-c3ccc(C(N)=O)c(NC4CCC(OC(=O)CN)CC4)c3)c2C1 (stereo not drawn) (library stock concentration (final ~1000-fold dilution): 10 mM),NF-kB SEAP reporter activity,[1]; agonist: LPS (TLR4) 0.1 ug/mL,0.226
same,NF-kB SEAP reporter activity,[1]; [4],0.929
same,NF-kB SEAP reporter activity,[1]; [5],0.113
same,NF-kB SEAP reporter activity,[1]; [6],0.234
